Records with an inconclusive call do not appear. Activity calls are given as the source filed them. Calls follow the shape of the dose curve; as a rule, active = well fitted curve in the direction sought with a large enough effect in the repeat runs; inconclusive = weak or mixed curves; inactive = no such curve, though single readings can be large; an effect the other way counts as inactive or inconclusive.
How the values were obtained:
[1] = A CellTox Green Cytotoxicity Assay to monitor cytotoxicity in HEK293 cells - 40 hour (AID 1224871); also: nearly all actives have a fitted effect of over 45% in size; also: potency is read from the fitted curve at half-maximal effect
Procedure, shortened: (§1)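 Cells (HEK293, 600/well) and dye reagent are dispensed together. After 5 h at 37 C, 23 nL compound is pinned in. Plates stay at 37 C for 40 h with fluorescence read at 0h, 8h, 16h, 24h, 32h and 40h.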

[2] = qHTS RealTime-Glo MT Cell Viability Assay in HEK293 cells - 16 hour (AID 1224872); also: top concentration of the series differs between compounds; nearly all actives have a fitted effect of over 50% in size
Procedure, shortened: (§2)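 Quantitative high-throughput screen of the Tox21 10K library in HEK293: cells and RealTime-Glo reagents plated together, compound added at 5 h, luminescence monitored through 40 h at 37 C.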

[3] = qHTS RealTime-Glo MT Cell Viability Assay in HepG2 cells - 8 hour (AID 1224873); also: nearly all actives have a fitted effect of over 55% in size
Procedure, shortened: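 HepG2 cells mixed with RealTime-Glo MT reagents (NanoLuc plus cell-permeant prosubstrate) were seeded at 600 cells/well, incubated 5 h at 37 C/5% CO2, then pinned with compounds in DMSO; nonlytic luminescence tracked viability during 40 h treatment.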

[4] = qHTS RealTime-Glo MT Cell Viability Assay in HEK293 cells - 40 hour (AID 1224874); conditions: RealTime-Glo luminescence; max response: stronger effect = lower value; also: nearly all actives have a fitted effect of over 50% in size
Procedure, shortened: (§3)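 Real-time viability in HEK293: signal arises when living cells convert a prosubstrate for NanoLuc in the medium, so luminescence tracks viable cell number. Compound (23 nL, DMSO) added 5 h post-seeding; kinetic reads at 0–40 h, 37 C.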

[5] = A CellTox Green Cytotoxicity Assay to monitor cytotoxicity in HepG2 cells - 16 hour (AID 1224876); also: nearly all actives have a fitted effect of over 45% in size
Procedure, shortened: (§4)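 Cells and non-lytic dye reagent are dispensed together (600 HepG2 cells/well) and incubated 5 h before DMSO compound transfer. Kinetic fluorescence is then recorded in the same wells during 40 h at 37 C.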

[6] = qHTS RealTime-Glo MT Cell Viability Assay in HepG2 cells - 32 hour (AID 1224877); also: nearly all actives have a fitted effect of over 55% in size
Procedure, shortened: (§5)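 Compound treatment began 5 h after plating HepG2 cells (600/well) with NanoLuc luciferase and prosubstrate. Plates stayed at 37 C for 40 h; luminescence was captured at six time points, 0 h through 40 h.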

[7] = A CellTox Green Cytotoxicity Assay to monitor cytotoxicity in HepG2 cells - 40 hour (AID 1224879); also: nearly all actives have a fitted effect of over 40% in size; also: potency is read from the fitted curve at half-maximal effect
Procedure, shortened: as §4

[8] = qHTS RealTime-Glo MT Cell Viability Assay in HEK293 cells - 0 hour (AID 1224880); also: nearly all actives have a fitted effect of over 45% in size; also: potency is read from the fitted curve at half-maximal effect; as to activity change, negative = cytotoxicity: top concentration of the series differs between compounds
Procedure, shortened: as §3

[9] = A CellTox Green Cytotoxicity Assay to monitor cytotoxicity in HEK293 cells - 32 hour (AID 1224881); also: nearly all actives have a fitted effect of over 40% in size
Procedure, shortened: as §1

[10] = A CellTox Green Cytotoxicity Assay to monitor cytotoxicity in HepG2 cells - 0 hour (AID 1224882); also: nearly all actives have a fitted effect of over 35% in size
Procedure, shortened: as §4

[11] = A CellTox Green Cytotoxicity Assay to monitor cytotoxicity in HepG2 cells - 32 hour (AID 1224883); also: nearly all actives have a fitted effect of over 50% in size; also: potency is read from the fitted curve at half-maximal effect
Procedure, shortened: as §4

[12] = A CellTox Green Cytotoxicity Assay to monitor cytotoxicity in HEK293 cells - 8 hour (AID 1224884); also: nearly all actives have a fitted effect of over 35% in size
Procedure, shortened: as §1

[13] = qHTS RealTime-Glo MT Cell Viability Assay in HepG2 cells - 16 hour (AID 1224885); also: nearly all actives have a fitted effect of over 50% in size
Procedure, shortened: as §5

[14] = qHTS RealTime-Glo MT Cell Viability Assay in HEK293 cells - 24 hour (AID 1224886)
Procedure, shortened: as §2

[15] = qHTS RealTime-Glo MT Cell Viability Assay in HEK293 cells - 8 hour (AID 1224887)
Procedure, shortened: as §3

[16] = A CellTox Green Cytotoxicity Assay to monitor cytotoxicity in HEK293 cells - 16 hour (AID 1224888); also: nearly all actives have a fitted effect of over 35% in size; also: potency is read from the fitted curve at half-maximal effect
Procedure, shortened: as §1

[17] = qHTS RealTime-Glo MT Cell Viability Assay in HepG2 cells - 0 hour (AID 1224889); also: nearly all actives have a fitted effect of over 50% in size; also: potency is read from the fitted curve at half-maximal effect
Procedure, shortened: as §5

[18] = A CellTox Green Cytotoxicity Assay to monitor cytotoxicity in HepG2 cells - 8 hour (AID 1224890); also: nearly all actives have a fitted effect of over 45% in size
Procedure, shortened: as §4

[19] = A CellTox Green Cytotoxicity Assay to monitor cytotoxicity in HepG2 cells - 24 hour (AID 1224878); also: nearly all actives have a fitted effect of over 45% in size; also: potency is read from the fitted curve at half-maximal effect
Procedure, shortened: as §4

[20] = A CellTox Green Cytotoxicity Assay to monitor cytotoxicity in HEK293 cells - 24 hour (AID 1224875)
Procedure, shortened: as §1
% is scaled to controls: 0 for no effect and ±100 for the full control effect.

CC(C)CCCCCCOC(=O)c1ccc(C(=O)OCCCCCCC(C)C)c(C(=O)OCCCCCCC(C)C)c1
inactive: Potency [1] | Potency [2] | Potency [3] | max response [4] -0.306% | Potency [5] | Potency [6] | Potency [7] | Potency [8] | Potency [9] | Potency [10] | Potency [11] | Potency [12] | Potency [13] | Potency [14] | Potency [15] | Potency [16] | Potency [17] | Potency [18]

NCc1ccccc1
inactive: Potency [1] | Potency [2] | Potency [3] | max response [4] 2.09% | Potency [5] | Potency [6] | Potency [7] | Potency [8] | Potency [9] | Potency [10] | Potency [11] | Potency [12] | Potency [14] | Potency [15] | Potency [16] | Potency [17] | Potency [18]

CC1=CCC(C(C)C)C=C1 (stereo not drawn)
inactive: Potency [1] | Potency [2] | Potency [3] | Potency [6] | Potency [19] | Potency [7] | Potency [8] | Potency [9] | Potency [10] | Potency [11] | Potency [12] | Potency [13] | Potency [14] | Potency [15] | Potency [16] | Potency [17] | Potency [18]

CCN(CC)C(C)CN1c2ccccc2Sc2ccccc21 (stereo not drawn)
inactive: Potency [1] | Potency [2] | Potency [3] | Potency [20] | Potency [5] | Potency [6] | Potency [19] | Potency [7] | Potency [8] | Potency [9] | Potency [10] | Potency [11] | Potency [12] | Potency [13] | Potency [15] | Potency [16] | Potency [17] | Potency [18]

CC(C(=O)O)c1ccc(C(=O)c2ccccc2)s1 (stereo not drawn)
inactive: Potency [1] | Potency [2] | Potency [3] | max response [4] 4.65% | Potency [6] | Potency [7] | Potency [8] | Potency [9] | Potency [10] | Potency [11] | Potency [12] | Potency [13] | Potency [14] | Potency [15] | Potency [16] | Potency [17] | Potency [18]

CC(C)(C)c1ccc(OCC2CO2)cc1 (stereo not drawn)
inactive: Potency [2] | Potency [3] | max response [4] -5.37% | Potency [5] | Potency [6] | Potency [7] | Potency [8] | Potency [10] | Potency [11] | Potency [12] | Potency [13] | Potency [14] | Potency [15] | Potency [17] | Potency [18]
active: Potency [1] 50 µM

N=C(N=C(N)N)N1CCOCC1
inactive: Potency [1] | Potency [2] | Potency [3] | max response [4] 6.38% | Potency [5] | Potency [19] | Potency [7] | Potency [8] | Potency [9] | Potency [10] | Potency [11] | Potency [13] | Potency [14] | Potency [15] | Potency [16] | Potency [17]

CCOc1ccc2[nH]cc(C(=O)NCc3ccccc3)c(=O)c2n1
inactive: Potency [1] | Potency [2] | max response [4] -23.2% | Potency [20] | Potency [5] | Potency [6] | Potency [19] | Potency [7] | Potency [8] | Potency [9] | Potency [10] | Potency [11] | Potency [13] | Potency [14] | Potency [15] | Potency [16] | Potency [17] | Potency [18]

Cc1ccc(C(C)c2ccc(C)c(C)c2)cc1C
inactive: Potency [1] | Potency [2] | Potency [3] | max response [4] -0.95% | Potency [5] | Potency [19] | Potency [7] | Potency [9] | Potency [10] | Potency [11] | Potency [12] | Potency [13] | Potency [14] | Potency [16] | Potency [17] | Potency [18]

O=C(O)c1cccc(N(Cc2cccnc2)c2ccc(OC(F)F)c(OC(F)F)c2)c1
inactive: Potency [1] | Potency [2] | max response [4] -2.06% | Potency [5] | Potency [19] | Potency [7] | Potency [9] | Potency [10] | Potency [11] | Potency [14] | Potency [15] | Potency [16] | Potency [18]
active: Potency [8] 19.5 µM | Potency [17] 17.4 µM

CN1CCN(C2=Nc3cc(Cl)ccc3Nc3ccccc32)CC1
active: Potency [19] 23.9 µM | Potency [7] 23.9 µM | Potency [11] 23.9 µM | Potency [16] 4.25 µM
inactive: Potency [1] | Potency [2] | Potency [3] | Potency [20] | Potency [5] | Potency [9] | Potency [10] | Potency [12] | Potency [15] | Potency [17] | Potency [18]

C=CCCCCCC
inactive: Potency [1] | Potency [2] | Potency [3] | max response [4] 9.99% | Potency [6] | Potency [19] | Potency [7] | Potency [8] | Potency [9] | Potency [10] | Potency [11] | Potency [12] | Potency [13] | Potency [14] | Potency [15] | Potency [16] | Potency [17] | Potency [18]

CCCCCCc1ccc(N)cc1
active: Potency [19] 49 µM | Potency [7] 49 µM | Potency [11] 49 µM
inactive: Potency [1] | Potency [2] | Potency [3] | max response [4] 4.72% | Potency [6] | Potency [8] | Potency [9] | Potency [10] | Potency [12] | Potency [14] | Potency [16] | Potency [17]

CCN(CCO)CCCC(C)Nc1ccnc2cc(Cl)ccc12 (stereo not drawn)
inactive: cytotoxicity increase [1] -1.39% [at 6.97 µM] | activity change, negative = cytotoxicity [2] 2.31% [at 6.97 µM] | viability change, negative = cytotoxic [3] 4.72% [at 6.97 µM] | max response [4] -1.22% | cytotoxicity increase [5] 19.7% [at 6.97 µM] | cytotoxicity [19] 14.8% [at 6.97 µM] | cytotoxicity increase [7] 10.5% [at 6.97 µM] | activity change, negative = cytotoxicity [8] 3.38% [at 6.97 µM] | cytotoxicity increase [9] -1.54% [at 6.97 µM] | cytotoxicity [10] 10% [at 6.97 µM] | cytotoxicity increase [11] 10.8% [at 6.97 µM] | cytotoxicity increase [12] 0.302% [at 6.97 µM] | activity change, negative = cytotoxicity [14] -0.518% [at 6.97 µM] | activity change, negative = cytotoxicity [15] 0.498% [at 6.97 µM] | activity change [16] -1.57% [at 6.97 µM, stronger effect = higher value] | activity change, negative = cytotoxicity [17] 5.1% [at 6.97 µM] | cytotoxicity increase [18] 17.5% [at 6.97 µM]

— PubChem BioAssay (Tox21)
